Source: PubChem (several laboratories)
The list is not random: actives were taken first. Their share in the collection is about 27%.
CYP2C9 activ = human CYP2C9 activators, primary screen, biochemical, luminescence | Cytochrome P450 2C9 (Homo sapiens), P11712 | recombinant CYP2C9, luciferin-H conversion; stronger effect = higher value; factor 1 = untreated enzyme, 0 = blocked | activation factor at 5 µM | actives 1.4% (n = 96,000);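 active = activation factor of 2 or more for CYP2C9 at a 5 µM dose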;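 note: 0 = sulfaphenazole-blocked wells and 1 = vehicle-only wells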
CYP2C19 inh = blockers of cytochrome P450 2C19 activity – biochemical, luminescence, ADME assay, primary screen | CYP2C19 Supersomes, luciferin-H EGE luminescence, 30 min | inhibition, % at 5 µM | actives 21% (n = 96,000) | AID 778, 2007;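 active = CYP2C19 inhibition above a set limit at 5 µM in the primary screen, cut at about 50% in these data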;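 note: plate controls were negative control wells for no effect and 2.5 mM tranylcypromine positive control for full effect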
Cav3 T inh = Cav3.2 calcium influx blockers – cell-based, Fluo-4 calcium fluorescence, FDSS, MLSMR library, primary screen. Cav3.2-expressing cells; stronger effect = lower value. Voltage-dependent T-type calcium channel subunit alpha-1H (Homo sapiens), O95180. actives 4% (n = 100,000). B-score at 10 µM;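 active = single-dose well whose peak fluorescence ratio is a statistical outlier from its plate by either plate-standardised score or position-corrected B-score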
CYP2C9 inhib = blockers of cytochrome P450 2C9 activity – biochemical, luminescence, ADME assay, primary screen. CYP2C9 Supersomes, luciferin-H conversion. P11712. inhibition, % at 5 µM. actives 20% (n = 96,000);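 active = blocking of liver enzyme CYP2C9 beyond about 50% at 5 µM, limit read from the data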
CYP2C19 activ = human CYP2C19 activators, primary screen, biochemical, luminescence; Cytochrome P450 2C19 (Homo sapiens), P33261; 96,000 tested, under 10 active; activation factor at 5 µM; recombinant CYP2C19, luciferin-H EGE luminescence; stronger effect = higher value; 0 = fully inhibited enzyme, 1 = untreated enzyme;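 active = activation factor of at least 2 at 5 µM in the primary screen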;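 note: 0 = wells with 2.5 mM tranylcypromine and 1 = vehicle-only wells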
Starred values were filed as active, the others as inactive; . = no result given.

SMILES | CYP2C9 activ | CYP2C19 inh | Cav3 T inh | CYP2C9 inhib | CYP2C19 activ
CC1Oc2ccccc2N(CC(=O)N2CCc3ccccc32)C1=O (stereo not drawn) | 0.4 | 52* | -0.0095 | 56* | 0.5
CC(C)CCNC(=O)NC(=O)COC(=O)/C=C/c1cnc2ccccc2n1 | 0.5 | 23 | . | 46 | 0.8
O=C(c1ccco1)N1CCN(C(c2cccs2)c2sc3ncnn3c2O)CC1 (stereo not drawn) | 0.6 | 52* | 0.88 | 44 | 0.5
O=C(CS(=O)(=O)Cc1ccccc1)Nc1ccc(Cl)cn1 | . | . | 0.12 | . | .
CCC(C)NC(=O)CSc1nnc(-c2ccncc2)n1-c1ccc(OC)cc1 (stereo not drawn) | 0.1 | 100* | 0.62 | 86* | 0
O=C(O)CCN1C(=O)C(=C2CCCCCC2)SC1=S | 0.7 | 8 | 2.2 | 33 | 0.9
CCOC(=O)c1cnn(-c2cccc(Cl)c2)c1N | 0.6 | 62* | 0.59 | 42 | 0.4
C(=N\N1CCN(Cc2cccc3ccccc23)CC1)/c1cccnc1 | 1 | 31 | -1.1 | -2 | 0.7
CN(C)S(=O)(=O)c1ccc(-c2csnn2)s1 | 1.5 | 37 | 0.0033 | -45 | 0.6
CC(C)CNC(=O)C1CCN(c2ccc(S(=O)(=O)N3CCOCC3)cc2)CC1 | 0.7 | -14 | 0.58 | 28 | 1.1
CC(C)OC(=O)c1c(F)c(F)c(N2CCOCC2)c(F)c1F | 1 | 51* | -0.88 | -2 | 0.5
Cc1ccc(O)c(C(=O)c2cnc3c(c2)CN(CCC(C)C)C(=O)N3)c1 | 0.4 | 14 | 0.014 | 64* | 0.9
O=C(COc1ccc(Cl)cc1Cl)NCCSc1ccc(Cl)cc1 | 1 | -8 | -0.21 | 0 | 1.1
COc1ccc(NC(=O)C2CCC(=O)N2S(=O)(=O)c2ccc(C)cc2)c(OC)c1 (stereo not drawn) | 1.7 | 13 | 0.014 | -67 | 0.9
CCCCC1(Cc2ccc([N+](=O)[O-])cc2)C(=O)N(c2ccccc2)N(c2ccccc2)C1=O | . | . | -4.8* | . | .
Cc1cc(C)nc(N(C#N)S(=O)(=O)c2ccccc2Cl)n1 | . | . | 1.6 | . | .
CC1CCN(C(=O)COC(=O)c2cc(Cl)cc(Cl)c2N)CC1 | 2.3* | 46 | 0.18 | -133 | 0.5
Cc1onc(-c2ccccc2)c1-c1n[nH]c(=S)n1-c1ccccc1 | . | . | 1 | . | .
COc1ccc(/C=C/C(=O)c2ccc(OC)cc2OC)cc1 | . | . | -0.79 | . | .
CCOC(=O)CNC(=O)Cn1cnc2ccc(S(=O)(=O)N3CCC(C)CC3)cc2c1=O | 0.8 | -9 | -1.4 | 23 | 1.1
COC(=O)Nc1ccc2ncn(C)c(=O)c2c1 | 1 | -6 | -1.1 | -4 | 1.1
CCn1cc(C(=O)NC2CCCCCC2)c2cc(OC)c(OC)cc2c1=O | 0.9 | 4 | 1.7 | 6 | 1
O=[N+]([O-])c1ccc(N2CCN(CCO)CC2)cc1Sc1nc2ccccc2[nH]1 | 0.4 | 37 | . | 56* | 0.6
COc1ccc(CC(=O)Nc2cc(C)on2)cc1OC | 0.9 | 13 | . | 10 | 0.9
CCCC(=O)Nc1ccc(NC(=O)c2ccccc2OC)cn1 | 3.2* | 51* | 0.41 | -220 | 0.5
SMILES | CYP2C9 activ | CYP2C19 inh | Cav3 T inh | CYP2C9 inhib | CYP2C19 activ
COC(=O)c1cccc(S(=O)(=O)N2CCC(n3nnc4cc(F)ccc43)CC2)c1 | 1.1 | 46 | 0.66 | -11 | 0.5
COC(=O)c1cccc(N(C(=O)c2cnccn2)C(C(=O)NCc2ccccc2)c2ccco2)c1 (stereo not drawn) | 0.5 | 71* | -1 | 48 | 0.3
COCCN(C(=O)CCCC(=O)Nc1ccccn1)C(C(=O)NC1CCCC1)c1ccc(C)cc1 (stereo not drawn) | 0.7 | 47 | -0.03 | 28 | 0.5
CC(=O)c1cc(-c2nc3ccccc3n2C)n(C)c1 | 0.3 | 56* | -0.14 | 73* | 0.4
C=CCn1c(SCC(=O)Nc2ccc(C(=O)OCC)cc2)nnc1-c1cccs1 | 0.9 | -8 | 0.15 | 5 | 1.1
C=CCn1c(SCC(=O)Nc2cc(C)on2)nc2sc(CC)cc2c1=O | 0.3 | 5 | -0.036 | 72* | 0.9
c1ccc(CCc2nn3c(-c4ccncc4)nnc3s2)cc1 | 0.5 | 95* | 2 | 54* | 0.1
C=CCNc1nc(N2CCCC2)nc2ccccc12 | 1 | 4 | . | 4 | 1
O=C(Nc1nc(-c2ccc(S(=O)(=O)N3CCCC3)cc2)cs1)C1COc2ccccc2O1 (stereo not drawn) | 0.1 | 62* | -3.2 | 92* | 0.4
O=C(COc1ccccc1)NCCSCc1ccco1 | 0.4 | 85* | 0.63 | 63* | 0.1
CCN(CC)CC(=O)n1c2c(c3ccccc31)CCCC2 | 1.2 | 37 | -0.95 | -16 | 0.6
COc1ccc(C)cc1NC(=O)CN1CCN(C/C=C/c2ccccc2)CC1 | 0.3 | 88* | -2.7 | 67* | 0.1
Clc1ccccc1CSc1cc2c(nn1)-c1ccccc1CC2 | 1.1 | 12 | . | -12 | 0.9
O=C(N/N=C\c1ccc(-c2ccccc2[N+](=O)[O-])o1)C1COc2cc3ccccc3cc2O1 (stereo not drawn) | 0.5 | 41 | -0.73 | 53* | 0.6
CN(Cc1cccs1)C(=O)COc1ccc(-c2nnco2)cc1 | 0.7 | 75* | -0.055 | 31 | 0.3
CC(C)OC(=O)CC(=O)CSc1nc2c(cc1C#N)CCCCCC2 | 0.4 | 47 | -1.4 | 63* | 0.5
O=C(c1ccccc1)c1nnc(-c2ccncc2)o1 | 0.8 | 71* | 0.042 | 19 | 0.3
O=c1c(C=NCCCn2ccnc2)c(-c2ccccc2)[nH]n1-c1nc2ccccc2s1 | 0 | 92* | -1.5 | 98* | 0.1
CCSc1nnc(-c2ccc(Cl)cc2Cl)o1 | 1 | 23 | -0.35 | 0 | 0.8
COc1ccc(S(=O)(=O)N/N=C(/C)c2ccc(Cl)cc2)cc1 | 0.2 | 84* | -2.2 | 79* | 0.2
O=[N+]([O-])c1ccc(O)c(NC(=S)Nc2ccccc2)c1 | 0.1 | 56* | -0.38 | 91* | 0.4
COc1ccc2c(c1)CC/C(=C\C=C\c1ccccc1OC)C2=O | . | . | -0.077 | . | .
NNC(=O)CNC(=O)c1cccc(Br)c1 | 0.9 | 35 | -0.021 | 6 | 0.7
CC(C)C12CCC(C(=O)O)C(C1)C(=O)O2 (stereo not drawn) | . | . | 0.3 | . | .
COc1ccc(NC(=S)NCCN2CCOCC2)c(OC)c1 | . | . | 0.61 | . | .
